An excerpt weighted towards active compounds, which were near 3.2% of everything screened.
NOTCH agonist: agonists of NOTCH signaling. NOTCH signaling luciferase reporter cells, luminescence. 15,000 compounds, 0.4% hits. activation, % at 2.5 µM. AID 434982, 2010; in the data active means activation above about 2.2%
PME-1 Maybridge: inhibitors of human PME-1 in Maybridge library; Protein phosphatase methylesterase 1 (Homo sapiens), Q9Y570; recombinant PME-1, FP-Rh probe fluorescence polarization; inhibition, % at 9 µM; 16,000 compounds, 0.5% hits; in the data active means inhibition above about 30%
OPRK1 antag MB: antagonists of human kappa opioid receptor OPRK1, Maybridge library. AID 652031, 2013. inhibition, % at 9 µM. OPRK1 cells, antagonist mode, fluorescence readout. 16,000 compounds, 0.4% hits. Kappa-type opioid receptor (Homo sapiens), P41145; in the data active means inhibition above about 50%
S1P1 ag: activates the human S1P1 receptor; AID 1044, 2008; Sphingosine 1-phosphate receptor 1 (Homo sapiens), P21453; 16,000 compounds, 1.5% hits; activation, % at 4.5 µM; S1P1 agonist cell-based reporter assay; in the data active means activation above about 80%
rat GALR2 agon: agonists of rat galanin receptor 2 (GALR2); 16,000 compounds, 0.5% hits; cell-based GALR2 agonist screen; Galanin receptor type 2 (Rattus norvegicus), O08726; AID 833, 2007; activation, % at 10 µM; in the data active means activation above about 15%
TLR4-MyD88 inh: inhibitors of human TLR4-MyD88 binding; Toll-like receptor 4 (Homo sapiens), O00206; Cell-based TLR4-MyD88 binding inhibition assay; inhibition, % at 10 µM; 16,000 compounds, 0.06% hits; in the data active means inhibition above about 45%
The depositor's hits bear a star; · = no result shown.

SMILES | NOTCH agonist | PME-1 Maybridge | OPRK1 antag MB | S1P1 ag | rat GALR2 agon | TLR4-MyD88 inh
Cc1cc(N=Nc2ccc(Cl)cc2)cc(CN2CCOCC2)c1O | -0.6 | 3.7 | 21.6 | 95.3* | -1.9 | 6.4
CCOC(=O)CSc1ccc(S(N)(=O)=O)cc1[N+](=O)[O-] | 0.3 | 5.7 | 3.7 | -0.8 | -4.2 | -2.8
CCN(CC)c1ccc(N=Nc2ccc(Br)cn2)c(O)c1 | -0.5 | 20.2 | 43.1 | 85.5* | -9.6 | -2.2
O=C(NCc1cccs1)Nc1csc2ccccc12 | 0.2 | -4.8 | -26.6 | 25.8 | -2.5 | 0.1
Cc1oc(-c2ccccc2)cc1C(=O)N1CCN(c2ncc(C(F)(F)F)cc2Cl)CC1 | 2.3* | -2.3 | 5.8 | -2.2 | -8.6 | -9.0
Cc1nn(-c2ccccc2)c(C)c1C(=O)Nc1ccc2c(c1)OCO2 | -0.3 | 1.7 | -7.0 | 6.1 | -5.7 | 25.6
Cc1nn(-c2ccccc2)nc1C(=O)NNC(=O)CSCc1cccc2ccccc12 | -0.4 | -6.0 | -4.5 | 89.4* | -8.4 | 0.8
C/S(=N/C(=O)Nc1ccc(Cl)cc1)c1sc(Cl)c2c1C(=O)CC(C)(C)C2 (centres undefined) | -1.0 | -4.2 | -11.6 | 55.2 | -3.3 | -4.4
CC(=NCc1ccc2c(c1)OCO2)c1ccccc1O | 2.4* | 5.9 | 16.0 | 4.8 | -5.5 | -7.5
O=C(Nc1ccccc1C(=O)NC1CCCCNC1=O)c1cccs1 (centres undefined) | -1.3 | -6.4 | 9.5 | 29.9 | -9.1 | 5.8
O=C(Nc1ccccc1)Nc1ccc(Oc2cccc(C(F)(F)F)c2)nc1 | -0.5 | -80.3 | -0.4 | 86.7* | -6.4 | 2.3
N#C/C(=C\Nc1cc(C(F)(F)F)cc(C(F)(F)F)c1)S(=O)(=O)Cc1ccc(Cl)cc1 | -0.6 | -1.0 | 18.5 | 100.4* | -8.8 | -0.9
COc1ccc(-c2cc(C(F)(F)F)n3nc(C4CC4)cc3n2)cc1 | -0.8 | 0.8 | 19.7 | 85.0* | -5.6 | -4.9
O=C1Nc2ccccc2/C1=C\C=C\c1ccccc1 | -1.1 | 4.7 | -1.5 | 0.7 | -6.0 | 3.0
Cc1cc(C(=O)CC#N)c(C(F)(F)F)o1 | -0.9 | 1.1 | -6.7 | 0.8 | -6.1 | 2.3
O=c1c2cc(-c3ccccc3)sc2nnn1/N=C/c1cccs1 | 0.1 | -1.3 | 70.9* | 71.2 | -17.9 | 14.1
Cc1cc(OCc2ccccc2)ccc1[N+](=O)[O-] | 2.5* | 2.8 | 2.4 | 4.3 | -6.2 | 16.2
COc1ccc(N=Cc2ccccc2N2CCN(C)CC2)cc1 | 0.0 | -3.3 | -5.8 | -16.1 | -2.6 | -13.8
COc1cccc(/C=C(\C#N)c2ccc([N+](=O)[O-])cc2)c1OC | 0.6 | -2.4 | 68.6* | -2.1 | -11.1 | -2.7
CC(C)(C)c1cc(C(=O)NNC(=O)c2cccs2)n(Cc2ccc(F)cc2)n1 | -0.4 | 1.3 | 6.5 | 5.0 | -7.7 | 10.8
Cc1ccc(S(=O)(=O)n2nccc2-c2c(C)nc3ccccn23)cc1 | 0.5 | 12.9 | -8.1 | 87.5* | -7.1 | -0.6
CC1CN=C(N(CCc2ccccc2)C(=O)Nc2ccccc2)S1 (centres undefined) | 0.0 | 0.5 | -20.3 | -13.7 | -7.4 | -3.5
CSc1sc(C(=O)O)cc1-c1nc(-c2ccc(Cl)cc2)cs1 | 0.4 | -1.6 | 4.7 | 4.7 | -7.5 | 7.3
O=C(N/N=C/C=C/c1ccccc1)N/N=C/C=C/c1ccccc1 | 0.3 | -1.8 | -3.5 | -8.1 | -3.9 | -1.6
CSc1sc(C2=NNC(O)(C(F)(F)F)C2)c2c1C(=O)CCC2(C)C (centres undefined) | -1.5 | 35.7* | 12.5 | -15.7 | -4.0 | 9.3
SMILES | NOTCH agonist | PME-1 Maybridge | OPRK1 antag MB | S1P1 ag | rat GALR2 agon | TLR4-MyD88 inh
CN(C)c1ccc(-n2nnnc2SCc2ccc(Cl)cc2)cc1 | -1.1 | 4.7 | 58.6* | -0.6 | 0.9 | -11.3
C/C=C/C=N/NC(=O)N/N=C/C=C/C | 3.0* | 3.4 | 23.5 | -10.4 | -7.2 | -6.1
CCOC(=O)COc1cccc(NC(=O)c2ccccc2Cl)c1 | -0.2 | -3.8 | -15.1 | -5.1 | -7.3 | -16.6
COc1ccc(OCC(O)CNC(=O)c2cc(C)on2)cc1 (centres undefined) | 0.0 | 5.3 | 18.0 | -5.9 | -8.4 | -14.9
CCOC(=O)/C(C#N)=C/N1CCN(c2ccc(C(F)(F)F)cc2[N+](=O)[O-])CC1 | 0.3 | 4.2 | 21.4 | 2.4 | 0.6 | ·
CCc1ccc(-n2nnnc2/C=C/N2CCOCC2)cc1 | -0.8 | 2.8 | 27.2 | -7.9 | -8.8 | 1.3

Bioassay records (PubChem)
